Values joined by “and” are separate entries in the source; they are usually repeats but may differ in a detail not shown here. Equal entries are not always repeated. About 2,000 (36%) of roughly 5,500 compounds were called active. Roughly 18% stayed inconclusive and do not appear here. No stated cut-off is given here; in the data, active means normalized growth mostly below about 0.91 (no sharp cut-off); inconclusive means no clear call, values can overlap the other calls; inactive means mostly above about 0.92. Some of the results follow.
Assay: chemical genetic growth profiling, strain panel (AID 1159580);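 further: tested at 20 µM; growth read once vehicle control cultures reached saturation at 30 °C; 1 = growth at the plate median or of vehicle wells; lower values mean less growth of the strain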
Details: S. cerevisiae deletion strains, growth OD

Measured: normalized growth

CC(=O)O[C@H]1CC[C@@]2(C)C(CC[C@]3(C)C2CC=C2C4CC(C)(C)CC[C@]4(C)CC[C@]23C)C1(C)C (stereo partly drawn)
inactive: locus YAL013W, strain DEP1, active compounds read low 1.02 | locus YAL021C, strain ccr4, active compounds read low 0.919 | locus YAL026C, strain drs2, active compounds read low 1.01 | locus YAL030W, strain snc1, active compounds read low 0.979 | locus YBL061C, strain skt5, active compounds read low 0.996 | locus YBR009C, strain hhf1, active compounds read low 0.973 | locus YBR021W, strain FUR4, active compounds read low 1.01 | locus YBR023C, strain chs3, active compounds read low 0.982 | locus YBR171W, strain sec66, active compounds read low 0.99 | locus YBR229C, strain ROT2, active compounds read low 1 | locus YBR231C, strain swc5, active compounds read low 1.01 | locus YBR279W, strain paf1, active compounds read low 0.999 | locus YCL011C, strain gbp2, active compounds read low 0.962 | locus YCL016C, strain dcc1, active compounds read low 0.964 | locus YCL029C, strain bik1, active compounds read low 1 | locus YCL061C, strain MRC1, active compounds read low 0.99 | locus YCL069W, strain vba3, active compounds read low 0.978 | locus YCR088W, strain abp1, active compounds read low 0.991 | locus YDL005C, strain med2, active compounds read low 0.988 | locus YDL035C, strain GPR1, active compounds read low 1.03 | locus YDL040C, strain nat1, active compounds read low 0.989 | locus YDL074C, strain BRE1, active compounds read low 1.06 | locus YDL101C, strain DUN1, active compounds read low 1.02 | locus YDL185W, strain tfp1, active compounds read low 1.02 | locus YDL192W, strain arf1, active compounds read low 1 | locus YDR001C, strain nth1, active compounds read low 0.968 | locus YDR069C, strain doa4, active compounds read low 0.971 | locus YDR101C, strain arx1, active compounds read low 0.997 | locus YDR137W, strain rgp1, active compounds read low 0.973 | locus YDR150W, strain NUM1, active compounds read low 1.01 | locus YDR159W, strain sac3, active compounds read low 0.998 | locus YDR162C, strain NBP2, active compounds read low 1.03 | locus YDR195W, strain ref2 0.953 | locus YDR297W, strain sur2, active compounds read low 1 | locus YDR318W, strain mcm21, active compounds read low 1.01 | locus YDR334W, strain swr1, active compounds read low 0.98 | locus YDR335W, strain msn5, active compounds read low 0.989 | locus YDR388W, active compounds read low 1.02 | locus YDR392W, strain spt3, active compounds read low 0.889 | locus YDR502C, strain sam2, active compounds read low 1.02 | locus YEL003W, strain gim4, active compounds read low 1.02 | locus YEL037C, strain rad23, active compounds read low 0.978 | locus YEL061C, strain CIN8 (second series), active compounds read low 0.978 | locus YER015W, strain faa2, active compounds read low 0.981 | locus YER016W, strain bim1, active compounds read low 0.992 | locus YER110C, active compounds read low 1.01 | locus YER111C, strain swi4, active compounds read low 0.99 | locus YER155C, strain BEM2 (second series), active compounds read low 1.02 | locus YER155C, strain BEM2, active compounds read low 1.01 | locus YER167W, strain BCK2, active compounds read low 1 | locus YFR010W, strain ubp6, active compounds read low 0.992 | locus YGL078C, strain dbp3, active compounds read low 1.06 | locus YGL086W, strain mad1, active compounds read low 1.01 | locus YGL167C, strain pmr1, active compounds read low 0.975 | locus YGL173C, strain kem1, active compounds read low 1 | locus YGL227W, strain vid30, active compounds read low 0.987 | locus YGL240W, strain doc1, active compounds read low 1.01 | locus YGL248W, strain PDE1, active compounds read low 1.02 | locus YGL253W, strain hxk2, active compounds read low 1.02 | locus YGR078C, strain PAC10, active compounds read low 1.03 | locus YGR135W, strain pre9, active compounds read low 1.04 | locus YGR252W, strain gcn5, active compounds read low 1.08 | locus YHR013C, strain ard1, active compounds read low 0.943 | locus YHR027C, strain rpn1, active compounds read low 0.983 | locus YHR030C, strain SLT2, active compounds read low 1.01 and 1.03 | locus YHR079C, strain IRE1 (second series), active compounds read low 1.01 | locus YHR079C, strain IRE1, active compounds read low 1.03 | locus YHR094C, strain hxt1, active compounds read low 1.02 | locus YHR129C, strain ARP1, active compounds read low 1.01 | locus YHR142W, strain chs7, active compounds read low 0.959 | locus YHR200W, strain rpn10, active compounds read low 1.02 | locus YIL066C, strain RNR3, active compounds read low 1.01 | locus YIL073C, strain SPO22, active compounds read low 1.04 | locus YIL125W, strain kgd1, active compounds read low 1.01 | locus YIR030C, strain dcg1, active compounds read low 1.04 | locus YJL092W, strain hpr5, active compounds read low 0.975 | locus YJL095W, strain BCK1 (second series), active compounds read low 0.986 | locus YJL095W, strain BCK1, active compounds read low 1.04 and 1.02 | locus YJL115W, strain asf1, active compounds read low 0.968 | locus YJL129C, strain trk1, active compounds read low 0.993 | locus YJL134W, strain LCB3, active compounds read low 1.01 | locus YJL154C, strain vps35, active compounds read low 0.975 | locus YJL164C, strain tpk1, active compounds read low 0.949 | locus YJL166W, strain qcr8, active compounds read low 0.999 | locus YJL168C, strain set2, active compounds read low 1.02 | locus YJL187C, strain SWE1 (second series), active compounds read low 1.03 | locus YJL187C, strain SWE1, active compounds read low 0.986 | locus YJR043C, strain POL32, active compounds read low 1.01 | locus YJR066W, strain TOR1, active compounds read low 0.976 | locus YKL009W, strain mrt4, active compounds read low 1 | locus YKL068W, active compounds read low 1.02 | locus YKL085W, strain MDH1 (second series), active compounds read low 1.01 | locus YKL085W, strain MDH1, active compounds read low 1.01 | locus YKL160W, strain elf1, active compounds read low 0.963 | locus YKL190W, strain CNB1, active compounds read low 1.01 | locus YKR001C, strain vps1, active compounds read low 0.997 | locus YKR026C, strain gcn3, active compounds read low 0.991 | locus YKR091W, strain srl3, active compounds read low 0.986 | locus YLL001W, strain dnm1, active compounds read low 0.978 | locus YLL026W, active compounds read low 0.978 | locus YLL041C, strain sdh2, active compounds read low 0.976 | locus YLR027C, strain aat2, active compounds read low 0.989 | locus YLR039C, strain RIC1, active compounds read low 0.999 | locus YLR058C, strain SHM2, active compounds read low 1.02 | locus YLR102C, strain apc9, active compounds read low 1 | locus YLR113W, strain HOG1, active compounds read low 1 | locus YLR221C, strain rsa3, active compounds read low 1.03 | locus YLR258W, strain gsy2, active compounds read low 0.962 | locus YLR262C, strain YPT6 (second series), active compounds read low 0.976 | locus YLR262C, strain YPT6, active compounds read low 1.01 | locus YLR268W, strain sec22, active compounds read low 1.02 | locus YLR320W, strain mms22, active compounds read low 1.05 | locus YLR342W, strain FKS1, active compounds read low 0.991 | locus YLR357W, strain rsc2, active compounds read low 0.973 | locus YLR370C, strain arc18, active compounds read low 0.967 | locus YLR371W, strain rom2, active compounds read low 1.02 | locus YLR384C, strain iki3, active compounds read low 1 | locus YLR418C, strain cdc73, active compounds read low 1.05 | locus YML016C, strain PPZ1, active compounds read low 0.996 | locus YML032C, strain rad52, active compounds read low 1 | locus YML120C, strain ndi1, active compounds read low 0.96 | locus YML124C, strain tub3, active compounds read low 1.01 | locus YMR058W, strain fet3, active compounds read low 0.996 | locus YMR078C, strain ctf18, active compounds read low 1.03 | locus YMR125W, strain sto1, active compounds read low 0.948 | locus YMR129W, active compounds read low 0.988 | locus YMR205C, strain PFK2, active compounds read low 0.959 | locus YMR223W, strain ubp8, active compounds read low 1.02 | locus YMR231W, strain pep5, active compounds read low 0.994 | locus YMR263W, strain SAP30, active compounds read low 1.03 | locus YMR307W, strain GAS1, active compounds read low 1.11 | locus YNL067W, strain RPL9B, active compounds read low 1.04 | locus YNL071W, strain lat1, active compounds read low 0.982 | locus YNL153C, strain GIM3, active compounds read low 1.03 | locus YNL183C, strain NPR1, active compounds read low 0.964 | locus YNL209W, strain ssb2, active compounds read low 0.984 | locus YNL233W, strain BNI4, active compounds read low 1.02 | locus YNL248C, strain rpa49, active compounds read low 0.918 | locus YNL250W, strain rad50, active compounds read low 1.02 | locus YNL271C, strain bni1, active compounds read low 1.03 | locus YNL298W, strain CLA4, active compounds read low 1.03 | locus YNL307C, strain MCK1, active compounds read low 1.02 | locus YNL322C, strain KRE1 (second series), active compounds read low 0.982 | locus YNR049C, strain mso1, active compounds read low 0.966 | locus YNR052C, strain pop2, active compounds read low 1.02 | locus YOL012C, strain htz1 1.53 | locus YOL147C, strain pex11, active compounds read low 1.01 | locus YOR001W, strain rrp6, active compounds read low 1.01 | locus YOR061W, strain CKA2, active compounds read low 1.02 | locus YOR069W, strain VPS5, active compounds read low 1.01 | locus YOR070C, strain gyp1, active compounds read low 1.02 | locus YOR080W, strain dia2, active compounds read low 1 | locus YOR083W, strain WHI5, active compounds read low 0.957 | locus YOR106W, strain vam3, active compounds read low 0.929 | locus YOR136W, strain idh2, active compounds read low 1.01 | locus YOR144C, strain elg1, active compounds read low 1.01 | locus YOR184W, strain ser1, active compounds read low 1.01 | locus YOR231W, strain MKK1, active compounds read low 1 | locus YOR265W, strain rbl2, active compounds read low 0.998 | locus YOR270C, strain vph1, active compounds read low 1.03 | locus YOR290C, strain snf2, active compounds read low 0.906 | locus YOR316C, strain cot1, active compounds read low 1.01 | locus YPL051W, strain arl3, active compounds read low 1.01 | locus YPL078C, strain atp4, active compounds read low 0.945 | locus YPL106C, strain sse1, active compounds read low 0.94 | locus YPL240C, strain hsp82, active compounds read low 0.995 | locus YPL241C, strain CIN2, active compounds read low 1.01 | locus YPL256C, strain CLN2, active compounds read low 1.06 | locus YPR119W, strain clb2, active compounds read low 1.02 | locus YPR141C, strain kar3, active compounds read low 1.02 | locus YPR163C, strain tif3, active compounds read low 1.02 | locus YPR167C, strain met16, active compounds read low 1.02 | strain wtn01, active compounds read low 1.02
